CYP2C9 inh – inhibitors of human CYP2C9; P11712; CYP2C9 Supersomes, luciferin-H conversion, luminescence; inhibition, % at 5 µM; 96,000 compounds, 20% hits; AID 777;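 active means blocking of liver enzyme CYP2C9 beyond about 50% at 5 µM, limit read from the data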
CYP2C19 inh – human CYP2C19 inhibition; AID 778; 96,000 compounds, 21% hits; inhibition, % at 5 µM; CYP2C19 Supersomes, luciferin-H EGE luminescence, 30 min;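 active means CYP2C19 inhibition above a set limit at 5 µM in the primary screen, cut at about 50% in these data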;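 further: plate controls were negative control wells for no effect and 2.5 mM tranylcypromine positive control for full effect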
CYP2C9 act – CYP2C9 (human) activation. AID 1024. recombinant CYP2C9, luciferin-H conversion, luminescence; hits give high values; factor 1 = untreated enzyme, 0 = blocked. 96,000 compounds, 1.4% hits. P11712. activation factor at 5 µM;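 active means activation factor of 2 or more for CYP2C9 at a 5 µM dose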;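 further: 0 = sulfaphenazole-blocked wells and 1 = vehicle-only wells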
sEH act – increases human soluble epoxide hydrolase activity | P34913 | purified human sEH enzymatic activity, activator screen | activation, % at 2 µM | 91,000 compounds, 0.04% hits; in the data active means activation above about 37%
Target sequence (P34913 whole entry, looked up): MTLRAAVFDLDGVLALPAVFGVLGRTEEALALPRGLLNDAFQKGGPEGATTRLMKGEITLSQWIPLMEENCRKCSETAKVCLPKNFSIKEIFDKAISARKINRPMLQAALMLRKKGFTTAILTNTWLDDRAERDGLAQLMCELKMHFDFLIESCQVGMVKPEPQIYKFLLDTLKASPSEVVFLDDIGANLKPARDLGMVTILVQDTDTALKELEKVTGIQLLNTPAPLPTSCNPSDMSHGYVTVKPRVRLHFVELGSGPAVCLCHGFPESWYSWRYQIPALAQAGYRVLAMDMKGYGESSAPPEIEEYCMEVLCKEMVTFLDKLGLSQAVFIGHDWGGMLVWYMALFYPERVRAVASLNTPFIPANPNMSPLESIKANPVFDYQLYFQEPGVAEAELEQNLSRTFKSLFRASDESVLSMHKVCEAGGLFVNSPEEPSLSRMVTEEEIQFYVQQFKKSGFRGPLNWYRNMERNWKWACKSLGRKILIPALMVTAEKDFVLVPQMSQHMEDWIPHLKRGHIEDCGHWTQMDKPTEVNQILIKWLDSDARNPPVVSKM
CYP2C19 act – increases human CYP2C19 enzyme activity; P33261; recombinant CYP2C19, luciferin-H EGE luminescence; hits give high values; 0 = fully inhibited enzyme, 1 = untreated enzyme; activation factor at 5 µM; 96,000 tested, under 10 active;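 active means activation factor of at least 2 at 5 µM in the primary screen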;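 further: 0 = wells with 2.5 mM tranylcypromine and 1 = vehicle-only wells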
sEH inh – inhibitors of human soluble epoxide hydrolase; inhibition, % at 2 µM; P34913; recombinant human sEH enzymatic activity assay; 91,000 compounds, 0.34% hits; AID 707; in the data active means inhibition above about 80%
Numbers without * were called inactive; · = not tested or not shown. Compounds with a hit are over-represented: about 27% of the library has one in this group of screens.

SMILES | CYP2C9 inh | CYP2C19 inh | CYP2C9 act | sEH act | CYP2C19 act | sEH inh
Oc1ccccc1-c1cc(C(F)(F)C(F)F)nc(-c2ccccc2)n1 | 5 | 3 | 1 | 3 | 1 | -3
Cc1cc(C)cc(N(C(=O)c2ccc3c(c2)OCO3)C2C=CS(=O)(=O)C2)c1 (stereo unspecified) | -13 | 54* | 1.1 | 5 | 0.5 | -4
O=C(Nc1ccc(-c2noc(-c3cccs3)n2)cc1)c1cccnc1 | · | · | · | 10 | · | -10
Cc1cccc(C(=O)NNC2=C(C(=O)C(F)(F)F)CCC2)c1O | 94* | -11 | 0.1 | -15 | 1.1 | 14
Cc1csc2nc(CSc3nc4ccccc4o3)cn12 | -15 | 23 | 1.2 | -19 | 0.8 | 21
CCC/C(=N/NC(=O)c1csc(C)c1C)c1ccc(Cl)s1 | 0 | 31 | 1 | -67 | 0.7 | 68
CCOC(=O)c1c(NC(=O)c2nn(CC)cc2Br)c(C#N)cn1-c1ccccc1 | -2 | 75* | 1 | 12 | 0.2 | -10
COc1cccc(NC(=O)c2ccc3snnc3c2)c1 | · | · | · | -13 | · | 15
Cc1cc(NC(=O)CSc2ccc3nnc(-c4cccnc4)n3n2)no1 | 39 | 14 | 0.6 | -5 | 0.9 | 4
CC(C)(C)OC(=O)N1CCC[C@H]1c1nnc(SCc2ccc(Cl)cc2Cl)o1 | 24 | 40 | 0.8 | 11 | 0.6 | -14
Cc1[nH]c2ccccc2c1C(=O)CSc1nc2ccccc2[nH]1 | -54 | 31 | 1.5 | -4 | 0.7 | 5
CN(C)c1ccc(/C=N/NC(=O)CN(c2cccc(Cl)c2)S(C)(=O)=O)cc1Br | 51* | 26 | 0.5 | -44 | 0.7 | 45
CCOc1ncccc1C(=O)OCC(=O)c1c(N)n(C)c(=O)n(C)c1=O | -34 | -5 | 1.3 | · | 1 | ·
C(=N\c1nccs1)/c1c[nH]c2ccccc12 | -25 | 2 | 1.2 | 8 | 1 | -7
CC(CCc1ccccc1)NC(=O)c1nnc(Cc2ccc(Cl)cc2)o1 (stereo unspecified) | 15 | 16 | 0.8 | -8 | 0.8 | 10
COc1ccc(C(=O)OCC(=O)Nc2ccc(OC(F)F)cc2)c(OC)c1 | 17 | 28 | 0.8 | 12 | 0.7 | -9
Cc1onc(-c2ccccc2Cl)c1C(=O)N1C=CC(C(F)(F)F)=NCC1 | 21 | 38 | 0.8 | 3 | 0.6 | -4
O=C(NCC(c1cccs1)N1CCOCC1)c1ccc(Cl)s1 (stereo unspecified) | 54* | 72* | 0.5 | -4 | 0.3 | 7
COc1ccc(C(c2nnnn2CC2CCCO2)N2CCN(c3ccc(F)cc3)CC2)cc1 (stereo unspecified) | 78* | 48 | 0.2 | 5 | 0.5 | -4
Cc1ccc2[nH]c(=O)c(CN(Cc3ccccc3)Cc3nnnn3C3CCCC3)cc2c1 | 66* | 93* | 0.3 | 14 | 0.1 | -13
O=C(c1ccc(COc2ccc(Cl)cc2)o1)N1CCN(Cc2ccc3c(c2)OCO3)CC1 | 62* | 16 | 0.4 | -10 | 0.8 | 8
CC(C)c1ccc(OCC(=O)Nc2cccc3c2CCCC3)cc1 | -3 | 8 | 1 | -8 | 0.9 | 8
O=C1C(c2ccccc2)SC(=Nc2ccccc2)N1S(=O)(=O)c1ccccc1 (stereo unspecified) | -5 | 4 | 1 | -5 | 1 | 3
CC1C(O)=C(c2nc3ccccc3[nH]2)C(=N)N1c1ccccc1 (stereo unspecified) | 2 | 9 | 1 | 4 | 0.9 | -6
COc1ccc(-c2nc(-c3cccs3)c(-c3cccs3)[nH]2)cc1OC | 81* | 83* | 0.2 | 2 | 0.2 | -2
SMILES | CYP2C9 inh | CYP2C19 inh | CYP2C9 act | sEH act | CYP2C19 act | sEH inh
CCOc1ccc(C2C(C#N)=C(C)NC3=C2C(=O)c2ccccc23)cc1 (stereo unspecified) | 97* | 99* | 0 | 7 | 0 | -7
CC(C)N(Cc1ccccc1)S(=O)(=O)N(C)C | 23 | 77* | 0.8 | 9 | 0.2 | -11
CCN(CC)CCN1C(=O)c2ccccc2NC1c1cccc(F)c1 (stereo unspecified) | -15 | 0 | 1.2 | -8 | 1 | 8
C=CCNC(=O)C1CC(=O)N(c2ccc(Br)cc2)C1 (stereo unspecified) | 2 | 32 | 1 | 0 | 0.7 | -1
O=C(c1n[nH]c(=O)c2ccccc12)N1CCN(C2c3ccccc3-c3ccccc32)CC1 | 64* | 68* | 0.4 | -3 | 0.3 | 5
CCc1c(C)nc2ncnn2c1N1CCC(C(=O)Nc2ccccc2)CC1 | 66* | 95* | 0.3 | -52 | 0.1 | 51
CC1(C(=O)Nc2nnc(SCc3ccccc3)s2)Cc2ccccc2C(=O)O1 (stereo unspecified) | 79* | 15 | 0.2 | -6 | 0.9 | 4
Cc1cccc(NC(=O)NCc2ccccn2)c1 | · | · | · | 6 | · | -3
COc1ccc(-n2c(NC(=O)c3ccc(Br)o3)c(C#N)c3nc4ccccc4nc32)cc1 | 79* | 2 | 0.2 | 11 | 1 | -10
COc1ccc(CNC(=O)CCCNS(=O)(=O)c2cccc3nonc23)cc1 | 26 | 35 | 0.7 | · | 0.7 | ·
COc1ccc(C2CC(=O)N3CN(c4ccccc4F)CSC3=C2C#N)cc1OC (stereo unspecified) | 84* | 8 | 0.2 | 10 | 0.9 | -11
CCOC(=O)c1sc(NC(=O)COC(=O)c2ccco2)nc1C | 20 | -1 | 0.8 | -9 | 1 | 13
CCOC(=O)CC1C(=O)NCCN1S(=O)(=O)c1ccccc1Cl (stereo unspecified) | -3 | 16 | 1 | 1 | 0.8 | 0
CC(C)N1C(=O)C2C(c3ccccc3O)NC(C)(C(=O)O)C2C1=O (stereo unspecified) | -39 | -24 | 1.4 | 3 | 1.2 | 1
COc1ccc(Cn2nc(C)cc2C)cc1OC | 8 | 40 | 0.9 | -2 | 0.6 | 3
CN(Cc1ccccc1)C(=O)c1ccc2c(c1)OCCO2 | -4 | 84* | 1 | · | 0.2 | ·
COC(=O)c1sc2cc(C(F)(F)F)cnc2c1-c1ccccc1 | 59* | 27 | 0.4 | -6 | 0.7 | 7
COc1ccccc1-c1noc(CCC(=O)Nc2cc(C(F)(F)F)ccc2Cl)n1 | -44 | 68* | 1.4 | -35 | 0.3 | 34
Cc1cc(C)c2c(N)c(S(=O)c3ccc(C(C)(C)C)cc3)sc2n1 (stereo unspecified) | 47 | 61* | 0.5 | -7 | 0.4 | 10
CC1CC(C)CN(c2ccc(C(=O)OCC(=O)NC3CCCc4ccccc43)cc2[N+](=O)[O-])C1 (stereo unspecified) | 52* | 22 | 0.5 | -27 | 0.8 | 28
Cc1ccccc1N(Cc1ccccc1F)S(C)(=O)=O | 70* | 95* | 0.3 | -6 | 0.1 | 9
OCc1nn2c(c1Br)NC(c1ccccc1)CC2C(F)(F)F (stereo unspecified) | 74* | 71* | 0.3 | 10 | 0.3 | -7
CN(C(=O)NC(=O)C1=C(N2CCOCC2)/C(=C/c2ccccc2)CC1)S(C)(=O)=O | 6 | 19 | 0.9 | 3 | 0.8 | -4
CCOC(=O)c1ccc(NC(=O)CSc2nnc(CNc3ccc(OC)cc3)n2C)cc1 | 27 | 27 | 0.7 | -7 | 0.7 | 7
COc1ccc(OC)c(S(=O)(=O)Nc2cccc(F)c2)c1 | 68* | 89* | 0.3 | 3 | 0.1 | -1
COc1ccc2c(C(=O)CN(C)C3CCCCC3)c[nH]c2c1 | · | · | · | -2 | · | 4

Source: PubChem BioAssay (several laboratories)
